23 targets from the supplement of paper PMC10849652 can be followed below.

Targets with a hit are over-represented here; the source holds about 7,900 in all. About 0.6% of all pairs of compound and target were hits.

Chain of UniProt P05114 (P05114 whole entry, looked up): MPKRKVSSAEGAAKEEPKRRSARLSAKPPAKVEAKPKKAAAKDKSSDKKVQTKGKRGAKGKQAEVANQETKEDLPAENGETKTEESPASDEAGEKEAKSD
Chain of UniProt P55795 (P55795 whole entry, looked up): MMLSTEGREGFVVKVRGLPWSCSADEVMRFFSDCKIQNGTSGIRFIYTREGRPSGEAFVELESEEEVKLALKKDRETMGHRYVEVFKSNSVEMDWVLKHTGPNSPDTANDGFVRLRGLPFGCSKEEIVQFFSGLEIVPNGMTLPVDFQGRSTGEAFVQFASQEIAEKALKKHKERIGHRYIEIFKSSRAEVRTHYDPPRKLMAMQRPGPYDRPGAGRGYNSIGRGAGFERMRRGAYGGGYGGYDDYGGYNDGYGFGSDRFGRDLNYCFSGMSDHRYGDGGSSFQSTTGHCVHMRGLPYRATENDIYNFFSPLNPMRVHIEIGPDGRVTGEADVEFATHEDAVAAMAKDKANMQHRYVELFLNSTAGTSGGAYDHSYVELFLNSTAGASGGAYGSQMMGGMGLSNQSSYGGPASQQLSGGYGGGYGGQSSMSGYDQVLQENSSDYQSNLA
Chain of UniProt Q7Z4V5 (Q7Z4V5 whole entry, looked up): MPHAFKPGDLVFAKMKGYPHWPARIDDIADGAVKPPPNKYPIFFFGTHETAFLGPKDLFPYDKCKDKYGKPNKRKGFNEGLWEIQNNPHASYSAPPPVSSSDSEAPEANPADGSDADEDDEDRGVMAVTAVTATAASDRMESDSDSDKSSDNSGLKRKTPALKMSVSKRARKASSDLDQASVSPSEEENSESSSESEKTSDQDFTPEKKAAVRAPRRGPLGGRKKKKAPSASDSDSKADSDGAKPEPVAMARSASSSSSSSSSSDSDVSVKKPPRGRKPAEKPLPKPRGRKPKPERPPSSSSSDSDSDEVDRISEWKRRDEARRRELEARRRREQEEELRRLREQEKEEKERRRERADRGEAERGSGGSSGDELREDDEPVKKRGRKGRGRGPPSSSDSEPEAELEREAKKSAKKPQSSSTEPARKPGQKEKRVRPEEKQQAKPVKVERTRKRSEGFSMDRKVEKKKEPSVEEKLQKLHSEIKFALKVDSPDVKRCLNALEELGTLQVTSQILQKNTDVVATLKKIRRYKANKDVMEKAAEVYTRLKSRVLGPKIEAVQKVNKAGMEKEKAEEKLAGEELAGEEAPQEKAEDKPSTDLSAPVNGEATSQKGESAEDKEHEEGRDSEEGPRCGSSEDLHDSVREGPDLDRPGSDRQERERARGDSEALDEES
Chain of UniProt Q9BUJ2 (Q9BUJ2 whole entry, looked up): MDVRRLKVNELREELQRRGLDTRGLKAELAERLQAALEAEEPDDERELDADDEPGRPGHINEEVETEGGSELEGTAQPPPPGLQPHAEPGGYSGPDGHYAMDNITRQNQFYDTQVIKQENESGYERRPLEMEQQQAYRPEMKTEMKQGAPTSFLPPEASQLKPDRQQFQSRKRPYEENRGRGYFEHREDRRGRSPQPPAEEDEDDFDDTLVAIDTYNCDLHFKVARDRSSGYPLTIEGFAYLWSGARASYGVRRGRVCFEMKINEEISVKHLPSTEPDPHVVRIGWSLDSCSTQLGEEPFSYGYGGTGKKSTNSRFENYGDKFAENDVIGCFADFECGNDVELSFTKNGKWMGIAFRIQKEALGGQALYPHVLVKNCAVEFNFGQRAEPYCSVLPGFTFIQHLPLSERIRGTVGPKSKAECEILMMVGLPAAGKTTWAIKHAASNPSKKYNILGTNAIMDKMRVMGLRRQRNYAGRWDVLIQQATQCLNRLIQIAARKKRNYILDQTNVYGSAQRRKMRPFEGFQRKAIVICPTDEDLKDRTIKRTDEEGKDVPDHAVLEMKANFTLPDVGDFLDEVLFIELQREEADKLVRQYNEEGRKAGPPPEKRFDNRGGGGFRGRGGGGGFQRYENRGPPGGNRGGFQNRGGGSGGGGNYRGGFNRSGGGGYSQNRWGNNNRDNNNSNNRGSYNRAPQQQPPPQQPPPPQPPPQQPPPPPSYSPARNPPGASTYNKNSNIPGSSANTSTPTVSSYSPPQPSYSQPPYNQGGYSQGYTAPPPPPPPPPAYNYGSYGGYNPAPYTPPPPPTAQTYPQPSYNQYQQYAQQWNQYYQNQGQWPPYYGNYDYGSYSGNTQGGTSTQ
Chain of UniProt Q92538 (Q92538 whole entry, looked up): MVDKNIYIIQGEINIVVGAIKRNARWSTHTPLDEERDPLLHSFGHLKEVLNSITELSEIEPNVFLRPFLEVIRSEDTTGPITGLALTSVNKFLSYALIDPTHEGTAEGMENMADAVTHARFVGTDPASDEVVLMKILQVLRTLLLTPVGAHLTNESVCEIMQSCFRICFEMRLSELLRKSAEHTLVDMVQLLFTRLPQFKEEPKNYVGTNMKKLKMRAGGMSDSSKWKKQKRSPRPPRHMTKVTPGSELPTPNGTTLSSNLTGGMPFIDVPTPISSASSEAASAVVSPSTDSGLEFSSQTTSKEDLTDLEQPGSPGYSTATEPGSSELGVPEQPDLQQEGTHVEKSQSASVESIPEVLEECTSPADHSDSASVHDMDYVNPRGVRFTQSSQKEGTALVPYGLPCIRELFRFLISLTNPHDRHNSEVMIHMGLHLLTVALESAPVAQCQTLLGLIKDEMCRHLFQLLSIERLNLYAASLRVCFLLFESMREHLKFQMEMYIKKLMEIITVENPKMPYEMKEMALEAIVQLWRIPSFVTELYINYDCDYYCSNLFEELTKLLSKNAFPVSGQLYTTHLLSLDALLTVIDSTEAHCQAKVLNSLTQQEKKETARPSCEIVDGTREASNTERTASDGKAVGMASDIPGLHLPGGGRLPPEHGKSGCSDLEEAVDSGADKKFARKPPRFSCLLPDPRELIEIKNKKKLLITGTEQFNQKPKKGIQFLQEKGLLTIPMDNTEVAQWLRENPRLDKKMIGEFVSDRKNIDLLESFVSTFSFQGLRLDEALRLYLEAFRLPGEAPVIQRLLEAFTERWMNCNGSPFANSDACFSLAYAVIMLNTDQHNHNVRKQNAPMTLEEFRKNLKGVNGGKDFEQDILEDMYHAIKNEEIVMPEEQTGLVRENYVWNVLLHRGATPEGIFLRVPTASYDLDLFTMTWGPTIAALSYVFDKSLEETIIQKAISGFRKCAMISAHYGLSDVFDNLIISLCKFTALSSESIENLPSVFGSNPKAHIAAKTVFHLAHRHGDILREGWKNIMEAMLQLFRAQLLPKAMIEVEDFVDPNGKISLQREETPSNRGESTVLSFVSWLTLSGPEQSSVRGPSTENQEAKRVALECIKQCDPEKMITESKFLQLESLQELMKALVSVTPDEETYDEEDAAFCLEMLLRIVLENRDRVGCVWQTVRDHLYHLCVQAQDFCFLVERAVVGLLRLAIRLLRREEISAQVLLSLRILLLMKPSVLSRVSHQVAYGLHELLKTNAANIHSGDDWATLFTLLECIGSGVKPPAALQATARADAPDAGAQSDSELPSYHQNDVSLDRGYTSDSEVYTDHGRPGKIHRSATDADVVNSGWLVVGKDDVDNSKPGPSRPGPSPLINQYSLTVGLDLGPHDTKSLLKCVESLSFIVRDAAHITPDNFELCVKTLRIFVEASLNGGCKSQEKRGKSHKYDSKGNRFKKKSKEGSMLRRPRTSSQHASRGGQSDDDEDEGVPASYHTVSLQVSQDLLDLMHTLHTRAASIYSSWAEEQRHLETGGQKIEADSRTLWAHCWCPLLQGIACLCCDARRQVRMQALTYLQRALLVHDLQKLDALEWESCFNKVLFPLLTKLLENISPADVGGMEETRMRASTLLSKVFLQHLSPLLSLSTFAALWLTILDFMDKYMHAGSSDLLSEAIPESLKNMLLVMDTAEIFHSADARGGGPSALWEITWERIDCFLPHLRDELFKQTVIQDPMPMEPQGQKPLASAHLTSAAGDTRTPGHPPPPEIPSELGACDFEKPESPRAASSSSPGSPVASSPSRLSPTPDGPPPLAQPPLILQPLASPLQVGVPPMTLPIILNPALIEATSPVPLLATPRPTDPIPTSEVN
Chain of UniProt Q9UKD1 (Q9UKD1 whole entry, looked up): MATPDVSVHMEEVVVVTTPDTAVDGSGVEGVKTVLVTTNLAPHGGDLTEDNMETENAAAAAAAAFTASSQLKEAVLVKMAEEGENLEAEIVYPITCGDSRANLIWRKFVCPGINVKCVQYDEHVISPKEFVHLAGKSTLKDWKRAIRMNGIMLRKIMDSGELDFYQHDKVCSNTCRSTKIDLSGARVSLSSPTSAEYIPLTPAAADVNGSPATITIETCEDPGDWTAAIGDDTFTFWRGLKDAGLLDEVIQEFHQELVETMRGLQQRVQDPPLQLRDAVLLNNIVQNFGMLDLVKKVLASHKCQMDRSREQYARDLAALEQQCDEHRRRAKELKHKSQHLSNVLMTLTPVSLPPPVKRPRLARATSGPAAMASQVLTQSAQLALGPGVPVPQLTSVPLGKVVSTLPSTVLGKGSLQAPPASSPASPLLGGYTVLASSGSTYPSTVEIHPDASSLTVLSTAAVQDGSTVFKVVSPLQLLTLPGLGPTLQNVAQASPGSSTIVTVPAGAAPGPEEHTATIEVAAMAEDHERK
Chain of UniProt Q53T59 (Q53T59 whole entry, looked up): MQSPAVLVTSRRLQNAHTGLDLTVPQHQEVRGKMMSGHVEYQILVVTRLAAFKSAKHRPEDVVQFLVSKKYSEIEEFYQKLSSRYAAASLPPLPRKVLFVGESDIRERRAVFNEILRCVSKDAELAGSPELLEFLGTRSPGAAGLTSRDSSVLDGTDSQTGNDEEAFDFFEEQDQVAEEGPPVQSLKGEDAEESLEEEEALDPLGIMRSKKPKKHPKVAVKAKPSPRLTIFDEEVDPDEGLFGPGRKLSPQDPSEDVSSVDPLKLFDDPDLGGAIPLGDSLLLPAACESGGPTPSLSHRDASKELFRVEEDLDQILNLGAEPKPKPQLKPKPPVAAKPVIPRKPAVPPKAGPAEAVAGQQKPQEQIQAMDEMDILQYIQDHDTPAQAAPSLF

Compound in this test: CNc1nc(-c2ccc3c(N)n[nH]c3c2)cc(N2C[C@@H](C(=O)NC3CCCCC3)CC[C@H]2C)n1
The experiment in a line: log2 fold change, soluble protein after heating vs DMSO (PISA); higher = thermal stabilisation; K562 cells, 10 uM, 30 min; active = over 0.2 and 3.5 SD of the protein, either way, in both replicates (recomputed). A digest of the protocol:
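Thermal stability values are relative to control samples and come from duplicates. They are expressed as log2 fold changes. For measurement, K562 cells (2×10^6 cells/mL) received 10 μM compound for 30 min, and aliquots were heated for 3 min over 48°C-58°C, pooled, and extracted at 4°C in PBS with 0.5% NP-40. Soluble protein, the supernatant after 21,000xg for 90 min, was quantified by TMTpro 16plex LC-MS/MS with equalised channel sums.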
Regarding FHOD1 (UniProt Q9Y613), the log2 fold change was 0.101 (inactive).

Turning to GLB1 (UniProt P16278), the log2 fold change is 0.002 (inactive).

Regarding HDGFL2 (UniProt Q7Z4V5), the log2 fold change was -0.058 (inactive).

As for FYB1 isoform 3 (UniProt O15117), the log2 fold change was -0.076 (inactive).

With GSTT1 (UniProt P30711), the log2 fold change is 0 (inactive).

For HEXA (UniProt P06865), the log2 fold change was -0.018 (inactive).

Take GLUL (UniProt P15104): the log2 fold change was -0.153 (inactive).

Regarding HS1BP3 (UniProt Q53T59), the log2 fold change is 0.371 (active).

Consider ICMT (UniProt O60725), for which the log2 fold change was 0.235 (inactive).

Consider HNRNPH2 (UniProt P55795), for which the log2 fold change is -0.001 (inactive).

For GGA2 (UniProt Q9UJY4), the log2 fold change was -0.054 (inactive).

GBA2 (UniProt Q9HCG7): the log2 fold change was 0.11 (inactive).

Regarding HK2 (UniProt P52789), the log2 fold change was -0.045 (inactive).

With GMEB2 (UniProt Q9UKD1), the log2 fold change is -0.023 (inactive).

Turning to IFRD1 (UniProt O00458), the log2 fold change is -0.042 (inactive).

As for GAK (UniProt O14976), the log2 fold change was 0.402 (inactive).

Take HDAC7 isoform 5 (UniProt Q8WUI4): the log2 fold change was 0 (inactive).

As for HNRNPUL1 (UniProt Q9BUJ2), the log2 fold change was 0.034 (inactive).

HSD17B12 (UniProt Q53GQ0): the log2 fold change was 0.038 (inactive).

Regarding GBF1 (UniProt Q92538), the log2 fold change is 0.059 (inactive).

In the case of GOLGB1 isoform 2 (UniProt Q14789), the log2 fold change is -0.001 (inactive).

For GLRX3 (UniProt O76003), the log2 fold change was -0.023 (inactive).

HMGN1 (UniProt P05114): the log2 fold change was -0.064 (inactive).
